Reference: PubChem BioAssay AID1159580 (chemical genetic matrix, 2015)
Where “and” joins values, the source holds several entries; their conditions need not be identical. Identical values can stand only once. Among all 5,500 compounds or so, about 2,000 (36%) were called active. Inconclusive results (about 18%) are left out. Rule as the data show it: active = normalized growth mostly below about 0.91 (no sharp cut-off); inconclusive = no clear call, values can overlap the other calls; inactive = mostly above about 0.92. The list shows a part of the results.

Assay: chemical genetic growth profiling, strain panel (AID 1159580);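 also: tested at 20 µM; growth read once vehicle control cultures reached saturation at 30 °C; 1 = growth at the plate median or of vehicle wells; lower values mean less growth of the strain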
Conditions: S. cerevisiae deletion strains, growth OD

Measured: normalized growth

C[C@@H]1CCC2[C@](C)(CO)[C@@H](O)CC[C@]2(C)[C@@]12CC[C@@](CO)(CCO)O2 (stereo partly specified)
inactive: locus YAL021C, strain ccr4, active compounds read low 0.991 | locus YAL026C, strain drs2, active compounds read low 0.985 | locus YAL030W, strain snc1, active compounds read low 0.987 | locus YBL061C, strain skt5, active compounds read low 0.967 | locus YBR009C, strain hhf1, active compounds read low 0.977 | locus YBR021W, strain FUR4, active compounds read low 0.998 | locus YBR023C, strain chs3, active compounds read low 0.983 | locus YBR171W, strain sec66, active compounds read low 0.965 | locus YBR229C, strain ROT2, active compounds read low 0.997 | locus YBR231C, strain swc5, active compounds read low 0.997 | locus YBR279W, strain paf1, active compounds read low 0.991 | locus YCL011C, strain gbp2, active compounds read low 0.994 | locus YCL016C, strain dcc1, active compounds read low 0.989 | locus YCL029C, strain bik1, active compounds read low 0.986 | locus YCL061C, strain MRC1, active compounds read low 0.975 | locus YCL069W, strain vba3, active compounds read low 0.979 | locus YCR088W, strain abp1, active compounds read low 0.979 | locus YDL005C, strain med2, active compounds read low 0.972 | locus YDL035C, strain GPR1, active compounds read low 1.02 | locus YDL040C, strain nat1, active compounds read low 0.972 | locus YDL074C, strain BRE1, active compounds read low 1 | locus YDL101C, strain DUN1, active compounds read low 1 | locus YDL134C, strain PPH21, active compounds read low 1.04 | locus YDL185W, strain tfp1, active compounds read low 0.987 | locus YDL192W, strain arf1, active compounds read low 0.994 | locus YDR001C, strain nth1, active compounds read low 0.986 | locus YDR069C, strain doa4, active compounds read low 0.963 | locus YDR101C, strain arx1, active compounds read low 0.995 | locus YDR137W, strain rgp1, active compounds read low 1.01 | locus YDR159W, strain sac3, active compounds read low 0.933 | locus YDR162C, strain NBP2, active compounds read low 1.06 | locus YDR195W, strain ref2 0.959 | locus YDR297W, strain sur2, active compounds read low 0.996 | locus YDR318W, strain mcm21, active compounds read low 0.994 | locus YDR334W, strain swr1, active compounds read low 0.976 | locus YDR335W, strain msn5, active compounds read low 0.978 | locus YDR388W, active compounds read low 0.974 | locus YDR392W, strain spt3, active compounds read low 0.975 | locus YDR502C, strain sam2, active compounds read low 1.01 | locus YEL003W, strain gim4, active compounds read low 0.974 | locus YEL037C, strain rad23, active compounds read low 0.968 | locus YEL061C, strain CIN8 (second series), active compounds read low 0.98 | locus YEL061C, strain CIN8, active compounds read low 1.01 | locus YER015W, strain faa2, active compounds read low 0.99 | locus YER016W, strain bim1, active compounds read low 0.981 | locus YER110C, active compounds read low 0.983 | locus YER111C, strain swi4, active compounds read low 0.959 | locus YER155C, strain BEM2 (second series), active compounds read low 0.958 | locus YER155C, strain BEM2, active compounds read low 0.993 | locus YER167W, strain BCK2, active compounds read low 1 | locus YFR010W, strain ubp6, active compounds read low 0.957 | locus YGL078C, strain dbp3, active compounds read low 0.985 | locus YGL086W, strain mad1, active compounds read low 1.03 | locus YGL167C, strain pmr1, active compounds read low 0.976 | locus YGL173C, strain kem1, active compounds read low 0.979 | locus YGL227W, strain vid30, active compounds read low 0.978 | locus YGL240W, strain doc1, active compounds read low 0.966 | locus YGL248W, strain PDE1, active compounds read low 1 | locus YGL253W, strain hxk2, active compounds read low 0.944 | locus YGR078C, strain PAC10, active compounds read low 1.03 | locus YGR135W, strain pre9, active compounds read low 0.983 | locus YGR229C, strain SMI1, active compounds read low 1.04 | locus YGR252W, strain gcn5, active compounds read low 1.02 | locus YHR013C, strain ard1, active compounds read low 0.959 | locus YHR027C, strain rpn1, active compounds read low 0.983 | locus YHR030C, strain SLT2, active compounds read low 1 and 0.991 | locus YHR079C, strain IRE1 (second series), active compounds read low 0.981 | locus YHR079C, strain IRE1, active compounds read low 0.99 | locus YHR094C, strain hxt1, active compounds read low 0.982 | locus YHR129C, strain ARP1, active compounds read low 1 | locus YHR142W, strain chs7, active compounds read low 0.977 | locus YHR200W, strain rpn10, active compounds read low 0.985 | locus YIL066C, strain RNR3, active compounds read low 1.02 | locus YIL073C, strain SPO22, active compounds read low 0.979 | locus YIL125W, strain kgd1, active compounds read low 0.975 | locus YIR030C, strain dcg1, active compounds read low 0.991 | locus YJL092W, strain hpr5, active compounds read low 0.977 | locus YJL095W, strain BCK1 (second series), active compounds read low 0.983 | locus YJL095W, strain BCK1, active compounds read low 1.04 and 0.955 | locus YJL115W, strain asf1, active compounds read low 0.986 | locus YJL129C, strain trk1, active compounds read low 0.966 | locus YJL134W, strain LCB3, active compounds read low 0.991 | locus YJL154C, strain vps35, active compounds read low 0.982 | locus YJL164C, strain tpk1, active compounds read low 1 | locus YJL166W, strain qcr8, active compounds read low 0.98 | locus YJL168C, strain set2, active compounds read low 0.989 | locus YJL187C, strain SWE1 (second series), active compounds read low 1 | locus YJL187C, strain SWE1, active compounds read low 0.981 | locus YJR043C, strain POL32, active compounds read low 1.04 | locus YJR066W, strain TOR1, active compounds read low 0.976 | locus YJR075W, strain HOC1, active compounds read low 1.04 | locus YKL009W, strain mrt4, active compounds read low 0.976 | locus YKL068W, active compounds read low 0.986 | locus YKL085W, strain MDH1 (second series), active compounds read low 0.99 | locus YKL085W, strain MDH1, active compounds read low 0.99 | locus YKL160W, strain elf1, active compounds read low 0.988 | locus YKR001C, strain vps1, active compounds read low 1.01 | locus YKR026C, strain gcn3, active compounds read low 0.978 | locus YKR091W, strain srl3, active compounds read low 0.988 | locus YLL001W, strain dnm1, active compounds read low 0.991 | locus YLL026W, active compounds read low 0.982 | locus YLL041C, strain sdh2, active compounds read low 0.977 | locus YLR027C, strain aat2, active compounds read low 0.98 | locus YLR039C, strain RIC1, active compounds read low 1.09 | locus YLR058C, strain SHM2, active compounds read low 1 | locus YLR102C, strain apc9, active compounds read low 0.977 | locus YLR113W, strain HOG1, active compounds read low 0.991 | locus YLR221C, strain rsa3, active compounds read low 0.953 | locus YLR258W, strain gsy2, active compounds read low 0.969 | locus YLR262C, strain YPT6 (second series), active compounds read low 1.01 | locus YLR262C, strain YPT6, active compounds read low 1.09 | locus YLR268W, strain sec22, active compounds read low 0.996 | locus YLR320W, strain mms22, active compounds read low 0.971 | locus YLR330W, strain CHS5, active compounds read low 0.995 | locus YLR342W, strain FKS1 (second series), active compounds read low 0.995 | locus YLR342W, strain FKS1, active compounds read low 0.969 | locus YLR357W, strain rsc2, active compounds read low 0.95 | locus YLR370C, strain arc18, active compounds read low 0.977 | locus YLR371W, strain rom2, active compounds read low 0.982 | locus YLR384C, strain iki3, active compounds read low 0.974 | locus YLR418C, strain cdc73, active compounds read low 1.03 | locus YML016C, strain PPZ1, active compounds read low 0.997 | locus YML032C, strain rad52, active compounds read low 0.97 | locus YML120C, strain ndi1, active compounds read low 0.992 | locus YML124C, strain tub3, active compounds read low 0.993 | locus YMR058W, strain fet3, active compounds read low 0.973 | locus YMR078C, strain ctf18, active compounds read low 1 | locus YMR125W, strain sto1, active compounds read low 0.982 | locus YMR129W, active compounds read low 0.986 | locus YMR205C, strain PFK2, active compounds read low 1.01 | locus YMR223W, strain ubp8, active compounds read low 1 | locus YMR231W, strain pep5, active compounds read low 0.951 | locus YMR307W, strain GAS1, active compounds read low 1.15 | locus YNL067W, strain RPL9B, active compounds read low 1.03 | locus YNL071W, strain lat1, active compounds read low 0.989 | locus YNL153C, strain GIM3, active compounds read low 1.04 | locus YNL183C, strain NPR1, active compounds read low 0.977 | locus YNL209W, strain ssb2, active compounds read low 0.992 | locus YNL233W, strain BNI4, active compounds read low 1.02 | locus YNL248C, strain rpa49, active compounds read low 0.976 | locus YNL250W, strain rad50, active compounds read low 0.985 | locus YNL271C, strain bni1, active compounds read low 1.01 | locus YNL298W, strain CLA4, active compounds read low 0.968 | locus YNL307C, strain MCK1, active compounds read low 0.982 | locus YNL322C, strain KRE1 (second series), active compounds read low 1 | locus YNL322C, strain KRE1, active compounds read low 1.01 | locus YNR049C, strain mso1, active compounds read low 0.971 | locus YNR052C, strain pop2, active compounds read low 0.983 | locus YOL012C, strain htz1 1.2 | locus YOL147C, strain pex11, active compounds read low 0.989 | locus YOR001W, strain rrp6, active compounds read low 0.956 | locus YOR061W, strain CKA2, active compounds read low 1 | locus YOR069W, strain VPS5, active compounds read low 0.991 | locus YOR070C, strain gyp1, active compounds read low 0.973 | locus YOR080W, strain dia2, active compounds read low 0.972 | locus YOR083W, strain WHI5, active compounds read low 1 | locus YOR106W, strain vam3, active compounds read low 1.03 | locus YOR136W, strain idh2, active compounds read low 0.984 | locus YOR144C, strain elg1, active compounds read low 0.999 | locus YOR184W, strain ser1, active compounds read low 1.02 | locus YOR231W, strain MKK1, active compounds read low 1 | locus YOR265W, strain rbl2, active compounds read low 0.996 | locus YOR270C, strain vph1, active compounds read low 0.971 | locus YOR290C, strain snf2, active compounds read low 0.967 | locus YOR316C, strain cot1, active compounds read low 0.975 | locus YPL051W, strain arl3, active compounds read low 0.965 | locus YPL078C, strain atp4, active compounds read low 0.995 | locus YPL106C, strain sse1, active compounds read low 0.987 | locus YPL240C, strain hsp82, active compounds read low 0.981 | locus YPL241C, strain CIN2, active compounds read low 1.01 | locus YPL256C, strain CLN2, active compounds read low 0.996 | locus YPR119W, strain clb2, active compounds read low 0.997 | locus YPR141C, strain kar3, active compounds read low 0.984 | locus YPR163C, strain tif3, active compounds read low 0.983 | locus YPR167C, strain met16, active compounds read low 1.01 | strain wtn01, active compounds read low 0.98
